Unmarked numbers belong to inactive results. Inconclusive results are not listed. The source made the active and inactive calls. Unless noted, calls come from the whole dose curve; as a rule, active = well fitted curve in the direction sought with a large enough effect in the repeat runs; inconclusive = weak or mixed curves; inactive = no such curve, though single readings can be large; an effect the other way counts as inactive or inconclusive.

In PubChem BioAssay (Tox21) one finds Potency and outcome data, which are given here for 9 compounds.

The nature of test [1]: A CellTox Green Cytotoxicity Assay to monitor cytotoxicity in HepG2 cells - 32 hour (AID 1224883). Note: nearly all actives have a fitted effect of over 50% in size. The procedure, abridged:
(§1)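 Measurements at 0, 8, 16, 24, 32 and 40 h of treatment captured CellTox Green fluorescence in HepG2 cells that had been co-plated with reagent and preincubated 5 h at 37 C/5% CO2.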

The nature of test [2]: A CellTox Green Cytotoxicity Assay to monitor cytotoxicity in HEK293 cells - 8 hour (AID 1224884). Note: nearly all actives have a fitted effect of over 35% in size. The procedure, abridged: (§2)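 Tox21 screen in HEK293: membrane-impermeant cyanine dye fluoresces on binding dead-cell DNA; compound pinned 5 h post-seeding, plates held at 37 C, signal read repeatedly through 40 h.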
Test [3] can be described thus: qHTS RealTime-Glo MT Cell Viability Assay in HepG2 cells - 16 hour (AID 1224885). Note: nearly all actives have a fitted effect of over 50% in size. The procedure, abridged:
(§3)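 Tox21 10K library screened in qHTS format on HepG2 cells carrying RealTime-Glo reagents. Compounds were added after a 5 h preincubation, and the luminescent signal from continuous culture was measured repeatedly during 40 h treatment.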

A short description of test [4]: qHTS RealTime-Glo MT Cell Viability Assay in HEK293 cells - 24 hour (AID 1224886). Note: top concentration of the series differs between compounds; nearly all actives have a fitted effect of over 50% in size. The method in brief: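 Luminescence generated by NanoLuc from substrate produced by living HEK293 cells served as the viability signal. Each value reflects the reading at its stated time point during continuous 40 h compound exposure at 37 C.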
A general note: Quantitative high-throughput screening tests each substance at several concentrations.

Test [5] is described as follows: qHTS RealTime-Glo MT Cell Viability Assay in HEK293 cells - 8 hour (AID 1224887). Note: top concentration of the series differs between compounds; nearly all actives have a fitted effect of over 50% in size. The method in brief: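 HEK293 + NanoLuc + prosubstrate, 600 cells/well; 5 h, 37 C/5% CO2; compound 23 nL in DMSO by pintool; 37 C; luminescence read at 0, 8, 16, 24, 32 and 40 h time points.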
Test [6] can be described thus: A CellTox Green Cytotoxicity Assay to monitor cytotoxicity in HEK293 cells - 16 hour (AID 1224888). Note: nearly all actives have a fitted effect of over 35% in size. The procedure, abridged: as §2
The nature of test [7]: qHTS RealTime-Glo MT Cell Viability Assay in HepG2 cells - 0 hour (AID 1224889). Note: nearly all actives have a fitted effect of over 50% in size. The procedure, abridged: as §3
A short description of test [8]: A CellTox Green Cytotoxicity Assay to monitor cytotoxicity in HepG2 cells - 8 hour (AID 1224890). Note: nearly all actives have a fitted effect of over 45% in size. The procedure, abridged:
as §1

Test [9] in a line: qHTS assay to identify small molecule antagonists of the estrogen receptor alpha (ER-alpha) signaling pathway using the BG1 cell line in the presence of 0.1 nM 17-beta-estradiol - cell viability counter screen (AID 1259241). Note: nearly all actives have a fitted effect of over 40% in size. The method in brief: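 VM7Luc4E2, 4,000 cells/well, phenol red-free medium + 10% charcoal-stripped FBS; 24 hr plating; cpd + 0.1 nM E2 final, 22 hr 37C/5% CO2; CellTiter-Fluor 30 min, fluorescence.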

Test [10] can be described thus: qHTS assay to identify small molecule antagonists of the androgen receptor (AR) signaling pathway using the MDA cell line in the presence of 0.5 nM R1881 - cell viability counter screen (AID 1259242). Note: nearly all actives have a fitted effect of over 45% in size. The procedure, abridged: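 Concentration-response screen of compounds for toxicity in MDA-kb2 reporter cells: 16 hr at 37C with 0.5 nM R1881, endpoint live-cell protease fluorescence measured in the reporter wells.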

Test [11] deals with Estrogen receptor (Homo sapiens) (UniProt P03372). Nature of the test: qHTS assay to identify small molecule antagonists of the estrogen receptor alpha (ER-alpha) signaling pathway using the BG1 cell line in the presence of 0.1 nM 17-beta-estradiol (AID 1259244). Note: nearly all actives have a fitted effect of over 50% in size. The procedure, abridged: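 Compounds were tested against 0.1 nM (final) 17beta-estradiol in VM7Luc4E2 cells, which express full-length ER-alpha and an ERE-luciferase reporter; luminescence was recorded following 22 h exposure.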
Sequence of Estrogen receptor (Homo sapiens) (P03372 whole entry, looked up): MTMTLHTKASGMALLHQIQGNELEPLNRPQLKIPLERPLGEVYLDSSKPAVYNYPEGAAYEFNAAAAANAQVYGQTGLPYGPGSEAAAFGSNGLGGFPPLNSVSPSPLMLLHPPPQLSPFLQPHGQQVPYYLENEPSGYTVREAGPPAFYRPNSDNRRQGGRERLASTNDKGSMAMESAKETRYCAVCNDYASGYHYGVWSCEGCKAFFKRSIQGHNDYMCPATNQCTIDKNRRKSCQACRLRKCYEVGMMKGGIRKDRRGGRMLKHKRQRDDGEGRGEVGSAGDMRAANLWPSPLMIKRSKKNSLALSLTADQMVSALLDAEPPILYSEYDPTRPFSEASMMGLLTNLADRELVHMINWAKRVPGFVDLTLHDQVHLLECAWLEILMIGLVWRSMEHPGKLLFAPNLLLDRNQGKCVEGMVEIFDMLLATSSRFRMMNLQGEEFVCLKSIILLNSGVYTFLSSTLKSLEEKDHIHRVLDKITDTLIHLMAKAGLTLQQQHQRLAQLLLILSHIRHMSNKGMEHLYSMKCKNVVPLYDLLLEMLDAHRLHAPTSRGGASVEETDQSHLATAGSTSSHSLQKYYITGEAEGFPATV

Test [12] can be described thus: qHTS assay to identify small molecule phospholipidosis (PLD) inducers (AID 1259344; active = well fitted curve in the direction sought with a large enough effect; an effect the other way counts as inactive or inconclusive). The method in brief:
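Read-out is LipidTOX Red fluorescence (ex 595/em 615) imaged in HepG2 cells after 24 h compound exposure at 37 C, with Hoechst nuclear counterstain (ex 352/em 461) allowing per-cell normalisation.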

A short description of test [13]: qHTS assay to identify small molecule HDAC inhibitors (AID 1259364).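 Note: wild-type HCT-116 cells with endogenous class I/II HDAC activity; top concentration of the series differs between compounds; nearly all actives have a fitted effect of over 45% in size.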 The method in brief: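 Screening used wild-type human colon HCT-116 cells incubated overnight, dosed with compounds for 2 hours, and assayed with a homogeneous luminogenic HDAC I/II reagent for 30 minutes at room temperature.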
Test [14] can be described thus: qHTS assay to identify small molecule HDAC inhibitors - cell viability counter screen (AID 1259365). The procedure, abridged: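 Luminescence from CellTiter-Glo, developed 30min at room temperature, reports viability of wild-type HCT-116 cells treated 2hr with compounds at 37 C and 5% CO2 after overnight plating.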
A short description of test [15]: qHTS assay to identify small molecule agonists of the sonic hedgehog signaling (Shh) pathway - cell viability counter screen (AID 1259366). Note: nearly all actives have a fitted effect of over 50% in size. The method in brief: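 Cytotoxicity counter screen run in the same wells as the Shh reporter assay. NIH/3T3 cells carrying a Gli1 response element–driven luciferase were treated with DMSO-dissolved compounds for 24hr, and live-cell protease activity was measured with CellTiter-Fluor.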

A short description of test [16]: qHTS assay to identify small molecule antagonists of the sonic hedgehog signaling (Shh) pathway - cell viability counter screen (AID 1259367). Note: nearly all actives have a fitted effect of over 55% in size. The method in brief: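 Fluorescence read-out (CellTiter-Fluor, 1 hr at 37C) taken after 23 hr compound treatment of 3T3 Gli1-Luc cells stimulated with conditioned medium. Cells were seeded at 2,000 per well and pre-incubated 4 hr.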

Test [17] in a line: qHTS assay to identify small molecule antagonists of the sonic hedgehog signaling (Shh) pathway (AID 1259369; calls by dose curve; note: nearly all actives have a fitted effect of over 45% in size; note: potency is the fitted concentration of half-maximal effect). The procedure, abridged: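 NIH/3T3 stable Gli1-Luc clone, 2,000 cells/well, 4hr settle; cpd + conditioned medium 24hr; Luc reagent 30min RT; luminescence.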
The nature of test [18]: A CellTox Green Cytotoxicity Assay to monitor cytotoxicity in HepG2 cells - 0 hour (AID 1224882). Note: nearly all actives have a fitted effect of over 35% in size. The procedure, abridged:
as §1

Test [19] can be described thus: qHTS assay to identify small molecule agonists of the sonic hedgehog signaling (Shh) pathway (AID 1259368; calls by dose curve;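 note: NIH/3T3-derived 3T3Gli1-Luc cells carrying a stable Gli1-driven firefly luciferase reporter; series mostly up to about 92 µM; nearly all actives have a fitted effect of over 15% in size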). The procedure, abridged:
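Hedgehog pathway agonism scored by increased firefly luciferase luminescence in 3T3Gli1-Luc cells treated 24 hr at 37 C; detection used a 30 min room-temperature reagent incubation.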

For `CCOC(=O)OC(C)OC1=C(C(=O)Nc2ccccn2)N(C)S(=O)(=O)c2ccccc21` (centres undefined), the Potency result in test [1], in test [4], in test [5], in [7], in test [13] and in test [15] was “inactive” in each case. Moreover, the Potency entry in test [16] and in [17] was “inactive” in each case. The outcome in test [2], in test [3], in [6], in test [8], in test [9] and in test [10] was inactive. Also, the outcome in test [11], in [12] and in test [14] was inactive.
Take `CCCc1nn(C)c2c(=O)[nH]c(-c3cc(S(=O)(=O)N4CCN(C)CC4)ccc3OCC)nc12`: the Potency result in [18], in [1], in test [5], in [7], in test [13] and in [15] was “inactive” each time. Further, the Potency entry in [16] is “inactive”. The result in test [3], in test [6], in test [8], in test [9], in test [10] and in test [12] was inactive. Besides, the result in [14] and in test [19] was inactive.
Take `CC(C)(C#N)Nc1nc(Cl)nc(NC2CC2)n1`: the Potency entry in test [18], in [1], in test [4], in test [5], in [7] and in test [13] was “inactive” throughout. Moreover, the Potency entry in [15] and in [16] was “inactive” throughout. The compound was classed as inactive in [3], in [6], in test [8], in [10], in test [14] and in test [19]. In addition, the Potency in [17] is 243 nM (active).
As for `CCC(=O)OCc1ccccc1`, the Potency result in [18], in test [1], in test [4], in test [5], in test [7] and in [13] was “inactive” throughout. The Potency result in test [15], in [16] and in test [17] was “inactive” in each case. Besides, the outcome in test [3], in test [6], in test [8], in test [9], in test [10] and in test [14] was inactive.
Take `CC(C#N)(CCC(=O)O)N=NC(C)(C#N)CCC(=O)O` (centres undefined): the Potency result in [18], in test [1], in test [4], in test [5], in test [7] and in test [13] was “inactive” in each case. Also, the Potency entry in [15], in test [16] and in [17] was “inactive” in each case. Further, the compound was classed as inactive in test [3], in [6], in test [8], in [9], in [10] and in test [19].
With `C=COC(=O)C(C)(CC)CCC(C)C` (centres undefined), the Potency result in [18], in [1], in [4], in [5], in test [7] and in [13] was “inactive” each time. The Potency entry in [15], in [16] and in test [17] was “inactive” each time. In addition, the compound was classed as inactive in test [3], in test [6], in [8], in [9], in test [10] and in test [14]. Further, the outcome in test [19] was inactive.
For the compound `CCCCCCCCN1CCCC1=O`, the Potency entry in test [18], in [1], in [4], in test [5], in test [7] and in test [13] was “inactive” each time. Further, the Potency result in [15] and in test [17] was “inactive” each time. In addition, the compound was classed as inactive in [6], in test [8], in [9], in test [10], in test [14] and in [19].
Turning to `C=COCC1CCC(COC=C)CC1` (centres undefined), the Potency result in [18], in test [4], in [7], in test [13], in [15] and in test [16] was “inactive” in each case. Moreover, the Potency entry in test [17] is “inactive”. The call in test [2], in [3], in [6], in test [8], in test [9] and in test [10] was inactive. Further, the compound was classed as inactive in [14] and in test [19].
With `CC(C)(C)C(=O)Oc1ccc(S(=O)(=O)Nc2ccccc2C(=O)NCC(=O)O)cc1`, the Potency entry in test [1], in test [4], in [5], in test [7], in [13] and in test [15] was “inactive” throughout. The Potency entry in test [16] and in test [17] was “inactive” throughout. In addition, the compound was called inactive in [2], in test [3], in [6], in test [8], in test [9] and in [10]. Further, the result in [11], in test [12] and in [19] was inactive.
